# Assay results published in the supplement of paper PMC8728848.
# The full list was thinned out, with the strongest signals kept by preference.
# B1: Mermaid3 (Stilbonema majum) (protein)
# chain: MGSSHHHHHHSSGLVPRGSHMAASGWLRSPQGTVVKLYRRSLSWSKADEFCKDVDGRLVVDRTADMHLFLIKNVLKEKKSRVWVGLRRTASHSRTWIWSDGTRQNEGDLDANLWLRDEPNDAAGEEECALFMYSPWEKAWGLNDYLCRGGCRNYQFICEKWIR
# What was measured:
# Assay in all cases: glycan array binding signal (z-score within array); higher = stronger binding
# Conditions in all cases: glycan notation: IUPAC condensed, linker removed
# [1] = biological target: Fuc(a1-2)Gal(b1-4)GlcNAc(b1-3)Gal(b1-4)GlcNAc(b1-2)Man(a1-3)[Fuc(a1-2)Gal(b1-4)GlcNAc(b1-3)Gal(b1-4)GlcNAc(b1-2)Man(a1-6)]Man(b1-4)GlcNAc(b1-4)GlcNAc
# How it was run: (§1)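 The Consortium for Functional Glycomics database supplied 3228 glycan arrays, of which those lacking an available protein sequence were dropped. The binding signal, a within-array Z-score, was averaged across arrays of the same protein sequence and across linkers. Negative scores can be read as non-binding.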
# [2] = biological target: Fuc(a1-2)[Gal(a1-3)]Gal(b1-4)GlcNAc
# How it was run: as §1
# [3] = biological target: Fuc(a1-2)[Gal(a1-3)]Gal(b1-4)GlcNAc(b1-2)Man
# How it was run: as §1
# [4] = biological target: Fuc(a1-2)[Gal(a1-3)]Gal(b1-4)GlcNAc(b1-6)GalNAc
# How it was run: as §1
# [5] = biological target: Fuc(a1-2)[Gal(a1-3)]Gal(b1-4)[Fuc(a1-3)]GlcNAc(b1-3)GalNAc
# How it was run: as §1
# [6] = biological target: Fuc(a1-2)[GalNAc(a1-3)]Gal(b1-4)GlcNAc(b1-2)Man(a1-3)[Fuc(a1-2)[GalNAc(a1-3)]Gal(b1-4)GlcNAc(b1-2)Man(a1-6)]Man(b1-4)GlcNAc(b1-4)[Fuc(a1-6)]GlcNAc
# How it was run: as §1
# [7] = biological target: Fuc(a1-3)[Gal(b1-4)]GlcNAc(b1-3)Gal(b1-4)[Fuc(a1-3)]GlcNAc(b1-3)Gal(b1-4)[Fuc(a1-3)]GlcNAc
# How it was run: as §1
# [8] = biological target: Fuc(a1-3)[Gal(b1-4)]GlcNAc6S
# How it was run: as §1
# [9] = biological target: Fuc(a1-3)[Gal3S(b1-4)]GlcNAc6S
# How it was run: as §1
# Fuc(a1-4)GlcNAc = biological target: Fuc(a1-4)GlcNAc
# How it was run: as §1
# Gal(a1-3)Gal = biological target: Gal(a1-3)Gal
# How it was run: as §1
# Gal(b1-3)GalNAc = biological target: Gal(b1-3)GalNAc
# How it was run: as §1
# [10] = biological target: Gal(b1-3)GlcNAc(b1-2)Man(a1-3)[Gal(b1-3)GlcNAc(b1-2)Man(a1-6)]Man(b1-4)GlcNAc(b1-4)GlcNAc
# How it was run: as §1
# [11] = biological target: Gal(b1-3)GlcNAc(b1-3)Gal(b1-4)GlcNAc(b1-3)Gal(b1-4)GlcNAc(b1-2)[Gal(b1-3)GlcNAc(b1-3)Gal(b1-4)GlcNAc(b1-3)Gal(b1-4)GlcNAc(b1-6)]Man(a1-6)[Gal(b1-3)GlcNAc(b1-3)Gal(b1-4)GlcNAc(b1-3)Gal(b1-4)GlcNAc(b1-2)Man(a1-3)]Man(b1-4)GlcNAc(b1-4)[Fuc(a1-6)]GlcNAc
# How it was run: as §1
# [12] = biological target: Gal(b1-3)[Fuc(a1-4)]GlcNAc(b1-2)Man
# How it was run: as §1
# [13] = biological target: Gal(b1-3)[Fuc(a1-4)]GlcNAc(b1-3)Gal(b1-3)[Fuc(a1-4)]GlcNAc
# How it was run: as §1
# Gal(b1-4)Gal = biological target: Gal(b1-4)Gal
# How it was run: as §1
# [14] = biological target: Gal(b1-4)GlcNAc(b1-2)[Gal(b1-4)GlcNAc(b1-6)]Man(a1-6)[GlcNAc(b1-4)][Gal(b1-4)GlcNAc(b1-2)[Gal(b1-4)GlcNAc(b1-4)]Man(a1-3)]Man(b1-4)GlcNAc(b1-4)[Fuc(a1-6)]GlcNAc
# How it was run: as §1
# [15] = biological target: Gal(b1-4)GlcNAc(b1-3)Gal(b1-4)GlcNAc(b1-2)[Gal(b1-4)GlcNAc(b1-3)Gal(b1-4)GlcNAc(b1-6)]Man(a1-6)[Gal(b1-4)GlcNAc(b1-3)Gal(b1-4)GlcNAc(b1-2)Man(a1-3)]Man(b1-4)GlcNAc(b1-4)GlcNAc
# How it was run: as §1
# [16] = biological target: Gal(b1-4)GlcNAc(b1-3)Gal(b1-4)GlcNAc(b1-3)GalNAc
# How it was run: as §1
# [17] = biological target: Gal(b1-4)GlcNAc(b1-3)Gal(b1-4)GlcNAc(b1-3)[Gal(b1-4)GlcNAc(b1-3)Gal(b1-4)GlcNAc(b1-6)]GalNAc
# How it was run: as §1
# [18] = biological target: Gal(b1-4)GlcNAc(b1-3)Gal(b1-4)[Fuc(a1-3)]GlcNAc(b1-3)Gal(b1-4)[Fuc(a1-3)]GlcNAc
# How it was run: as §1
# [19] = biological target: Gal(b1-4)GlcNAc(b1-3)[Gal(b1-4)GlcNAc(b1-6)]Gal(b1-4)GlcNAc
# How it was run: as §1
# [20] = biological target: Gal(b1-4)GlcNAc(b1-3)[GlcNAc(b1-6)]Gal(b1-4)GlcNAc
# How it was run: as §1
# Gal3S(b1-4)Glc6S = biological target: Gal3S(b1-4)Glc6S
# How it was run: as §1
# [21] = biological target: GalNAc(b1-4)GlcNAc(b1-2)Man
# How it was run: as §1
# GalNAc(b1-4)GlcNAc6S = biological target: GalNAc(b1-4)GlcNAc6S
# How it was run: as §1
# GlcA(b1-3)GlcNAc = biological target: GlcA(b1-3)GlcNAc
# How it was run: as §1
# [22] = biological target: GlcNAc(a1-3)Gal(b1-4)GlcNAc
# How it was run: as §1
# [23] = biological target: GlcNAc(b1-2)[GlcNAc(b1-6)]Man(a1-6)[GlcNAc(b1-4)][GlcNAc(b1-2)Man(a1-3)]Man(b1-4)GlcNAc(b1-4)GlcNAc
# How it was run: as §1
# GlcNAc(b1-3)Man = biological target: GlcNAc(b1-3)Man
# How it was run: as §1
# Kdn(a2-3)Gal(b1-3)GlcNAc = biological target: Kdn(a2-3)Gal(b1-3)GlcNAc
# How it was run: as §1
# [24] = biological target: Man(a1-2)Man(a1-2)Man(a1-3)Man
# How it was run: as §1
# [25] = biological target: Man(a1-2)Man(a1-6)[Man(a1-3)]Man(a1-6)[Man(a1-2)Man(a1-2)Man(a1-3)]Man
# How it was run: as §1
# Man(a1-3)[Man(a1-6)]Man = biological target: Man(a1-3)[Man(a1-6)]Man
# How it was run: as §1
# [26] = biological target: Man(a1-3)[Man(a1-6)]Man(b1-4)GlcNAc(b1-4)GlcNAc
# How it was run: as §1
# Man(b1-4)GlcNAc = biological target: Man(b1-4)GlcNAc
# How it was run: as §1
# [27] = biological target: Neu5Ac(a2-3)Gal(b1-3)GalNAc6S
# How it was run: as §1
# [28] = biological target: Neu5Ac(a2-3)Gal(b1-3)GlcNAc
# How it was run: as §1
# Neu5Ac(a2-3)Gal(b1-4)Glc = biological target: Neu5Ac(a2-3)Gal(b1-4)Glc
# How it was run: as §1
# [29] = biological target: Neu5Ac(a2-3)Gal(b1-4)GlcNAc(b1-2)Man
# How it was run: as §1
# [30] = biological target: Neu5Ac(a2-3)Gal(b1-4)GlcNAc(b1-3)Gal(b1-4)GlcNAc(b1-3)[Neu5Ac(a2-3)Gal(b1-4)GlcNAc(b1-3)Gal(b1-4)GlcNAc(b1-6)]GalNAc
# How it was run: as §1
# [31] = biological target: Neu5Ac(a2-3)Gal(b1-4)GlcNAc(b1-6)[Gal(b1-3)]GalNAc
# How it was run: as §1
# [32] = biological target: Neu5Ac(a2-3)Gal(b1-4)[Fuc(a1-3)]GlcNAc(b1-2)Man
# How it was run: as §1
# [33] = biological target: Neu5Ac(a2-3)Gal(b1-4)[Fuc(a1-3)]GlcNAc(b1-6)[Neu5Ac(a2-3)Gal(b1-3)]GalNAc
# How it was run: as §1
# [34] = biological target: Neu5Ac(a2-3)GalNAc(b1-4)GlcNAc
# How it was run: as §1
# [35] = biological target: Neu5Ac(a2-3)[Neu5Ac(a2-6)]GalNAc
# How it was run: as §1
# [36] = biological target: Neu5Ac(a2-6)GlcNAc(b1-4)GlcNAc
# How it was run: as §1
# Neu5Ac(a2-8)Neu5Ac = biological target: Neu5Ac(a2-8)Neu5Ac
# How it was run: as §1
# [37] = biological target: Neu5Ac9Ac(a2-3)Gal(b1-4)GlcNAc
# How it was run: as §1
# [38] = biological target: Neu5Gc(a2-8)Neu5Gc(a2-3)Gal(b1-4)GlcNAc
# How it was run: as §1
binder,measurement,setting,value
B1,glycan array binding signal (z-score),[1],0.368
same,glycan array binding signal (z-score),[2],-0.174
same,glycan array binding signal (z-score),[3],-0.175
same,glycan array binding signal (z-score),[4],-0.383
same,glycan array binding signal (z-score),[5],-0.592
same,glycan array binding signal (z-score),[6],0.166
same,glycan array binding signal (z-score),[7],-0.463
same,glycan array binding signal (z-score),[8],3.67
same,glycan array binding signal (z-score),[9],-0.521
same,glycan array binding signal (z-score),Fuc(a1-4)GlcNAc,1.39
same,glycan array binding signal (z-score),Gal(a1-3)Gal,-0.579
same,glycan array binding signal (z-score),Gal(b1-3)GalNAc,0.892
same,glycan array binding signal (z-score),[10],-0.627
same,glycan array binding signal (z-score),[11],5.6
same,glycan array binding signal (z-score),[12],0.676
same,glycan array binding signal (z-score),[13],-0.634
same,glycan array binding signal (z-score),Gal(b1-4)Gal,6.72
same,glycan array binding signal (z-score),[14],-0.562
same,glycan array binding signal (z-score),[15],3.51
same,glycan array binding signal (z-score),[16],-0.185
same,glycan array binding signal (z-score),[17],-0.118
same,glycan array binding signal (z-score),[18],-0.554
same,glycan array binding signal (z-score),[19],-0.074
same,glycan array binding signal (z-score),[20],4.93
same,glycan array binding signal (z-score),Gal3S(b1-4)Glc6S,-0.077
same,glycan array binding signal (z-score),[21],-0.708
same,glycan array binding signal (z-score),GalNAc(b1-4)GlcNAc6S,3.6
same,glycan array binding signal (z-score),GlcA(b1-3)GlcNAc,1.68
same,glycan array binding signal (z-score),[22],1.05
same,glycan array binding signal (z-score),[23],-0.397
same,glycan array binding signal (z-score),GlcNAc(b1-3)Man,5.11
same,glycan array binding signal (z-score),Kdn(a2-3)Gal(b1-3)GlcNAc,-0.708
same,glycan array binding signal (z-score),[24],-0.704
same,glycan array binding signal (z-score),[25],-0.681
same,glycan array binding signal (z-score),Man(a1-3)[Man(a1-6)]Man,0.678
same,glycan array binding signal (z-score),[26],-0.62
same,glycan array binding signal (z-score),Man(b1-4)GlcNAc,4.76
same,glycan array binding signal (z-score),[27],-0.112
same,glycan array binding signal (z-score),[28],-0.277
same,glycan array binding signal (z-score),Neu5Ac(a2-3)Gal(b1-4)Glc,0.506
same,glycan array binding signal (z-score),[29],4.26
same,glycan array binding signal (z-score),[30],-0.289
same,glycan array binding signal (z-score),[31],4.77
same,glycan array binding signal (z-score),[32],-0.553
same,glycan array binding signal (z-score),[33],-0.153
same,glycan array binding signal (z-score),[34],0.426
same,glycan array binding signal (z-score),[35],4.44
same,glycan array binding signal (z-score),[36],-0.709
same,glycan array binding signal (z-score),Neu5Ac(a2-8)Neu5Ac,-0.57
same,glycan array binding signal (z-score),[37],-0.2
same,glycan array binding signal (z-score),[38],-0.787
